Measurements from PubChem BioAssay (NCI).
This is part of a sample that, as a whole, favours compounds with a hit. Of some 79,000 tested, about 15% had one in any assay. Values without a mark were called inactive. Activity calls are given as the source filed them. Rule as the data show it: active = growth inhibition above about 70%; inactive = the rest.

What was measured:
[1] = NCI Yeast Anticancer Drug Screen. Data for the rad50 strain (AID 155);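 also: 0% = growth of vehicle-only cultures of the same strain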; details: S. cerevisiae rad50 strain growth inhibition; at 50.0 µM; hits give high values
Method in brief: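 Yeast carrying a defined DNA repair defect were exposed to test compounds, and growth was compared with vehicle-treated controls to give percent inhibition.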

[2] = NCI Yeast Anticancer Drug Screen. Data for the mec2-1 strain (AID 157); details: S. cerevisiae mec2-1 strain, at 50.0 µM, hits give high values
Method in brief: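 Readout is yeast growth inhibition, normalised to vehicle-treated controls, in the mec2-1 strain exposed to compound.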

[3] = NCI Yeast Anticancer Drug Screen. Data for the sgs1 mgt1 strain (AID 161);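 also: 0% = growth of cultures given vehicle only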; details: S. cerevisiae sgs1 mgt1 strain, at 50.0 µM, hits give high values
Method in brief: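 Compounds are added to genetically altered yeast, and growth is compared with cultures given vehicle alone to give percent inhibition.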

[4] = NCI Yeast Anticancer Drug Screen. Data for the cln2 rad14 strain (AID 165);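 also: 0% = growth equal to vehicle treated cultures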; details: S. cerevisiae cln2 rad14 strain, at 50.0 µM, hits give high values
Method in brief: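 Relative to vehicle controls, growth inhibition of compound-treated cln2 rad14 yeast was recorded.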

[5] = NCI Yeast Anticancer Drug Screen. Data for the bub3 strain (AID 167); details: S. cerevisiae bub3 mutant strain, at 50.0 µM, hits give high values
Method in brief: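 Compounds were applied to a genetically altered yeast strain carrying a cell-cycle control defect. Growth inhibition was scored against vehicle-treated controls.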

[6] = NCI Yeast Anticancer Drug Screen. Data for the mlh1 rad18 strain (AID 175); details: S. cerevisiae mlh1 rad18 strain growth inhibition; at 50.0 µM; hits give high values
Method in brief: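 Test agents were incubated with a yeast strain of defined genotype (DNA damage repair defect). Inhibition of growth was derived by comparison with vehicle-exposed cultures.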

Row | Compound | growth inhibition [1] | growth inhibition [2] | growth inhibition [3] | growth inhibition [4] | growth inhibition [5] | growth inhibition [6]
1 | CC(=O)NCc1cc2c3c(c1)CCCN3CCC2 | 6% | -7.15% | 4.15% | -32.5% | 0.1% | -4.8%
2 | O=C(NCCSC(=O)Nc1ccccc1)Nc1ccccc1 | 0% | 14.8% | 5.25% | -10% | 29.1% | 8.55%
3 | Cc1nc(-c2ccccc2)[nH]c(=O)c1Cc1cc2c(cc1O)OCC2 | 21.8% | 6.6% | 6.9% | -12.2% | -7.85% | 8.4%
4 | COC1OC(COS(=O)(=O)c2ccc(C)cc2)C(N(C)C(C)=O)C1OS(=O)(=O)c1ccc(C)cc1 (stereo unspecified) | 8.65% | -8.3% | 16.6% | -2.3% | 2.3% | 0.65%
5 | Cc1cc[n+]2c(c1)-c1cc(C)cc[n+]1CC2 | 26.7% | 1.15% | 14.3% | -10.8% | 0.6% | 6.3%
6 | CC1CCc2nc(N)sc2C1 (stereo unspecified) | 14.4% | 11.9% | 18.9% | 8.35% | 1.1% | 5.9%
7 | CCCCC1c2c([nH]c3ccccc23)C2C(=O)N(c3ccc(OC)cc3)C(=O)C2C1CCC (stereo unspecified) | 9.75% | -19.5% | -14.6% | -27.5% | 1.6% | -5.6%
8 | CCc1ccccc1NC(=O)Sc1cccc(C)c1 | -3% | 27% | 25.6% | -12.9% | 23% | -28.9%
9 | CCOC(=O)c1nc2cc(N3CCOCC3)c(F)cc2[nH]c1=O | 16.9% | 23.6% | 23.2% | 3.45% | 28.2% | 34%
10 | CCOC(=O)/C(C#N)=C\Nc1ccc(C)cc1 | -0.85% | -26.6% | -7.95% | -2.55% | -12.1% | -8.75%
11 | Cc1cc(-c2cscn2)c(O)c([N+](=O)[O-])c1 | 3.05% | 3.9% | 27.2% | 12.4% | 1.5% | 7.6%
12 | COc1nc(C(=O)NNC(=O)c2nc(OC)c3ccccc3c2-c2ccccc2)c(-c2ccccc2)c2ccccc12 | -6.9% | -5.8% | -19.2% | -8.7% | -17% | 1.3%
13 | CCCCCCCCCCCCS(=O)(=O)N/N=C(\c1ccccc1Cl)N1CCOCC1 | 48.2% | 33.5% | 45.9% | 48.2% | 55.8% | 51.2%
14 | Brc1ccc(-c2cc(-c3ccc4c(c3)OCO4)c(-c3cccs3)n2Cc2ccccc2)cc1 | -17.9% | -7.55% | -0.5% | 20.1% | -24.6% | -30.1%
15 | Cn1c2ccccc2c2oc(CO)cc(=O)c21 | 13.2% | 0.4% | 5.8% | 23.9% | 10.4% | 19.3%
16 | COC/C(=N/Nc1ccc([N+](=O)[O-])cc1[N+](=O)[O-])C(C)(C)C | -2.8% | 16.4% | 8.6% | -26.3% | -20.9% | -16.8%
17 | CC1=CC(C)(C)NC(=S)N1c1ccccc1O | -0.95% | 25.6% | 15.3% | -16.4% | 41.8% | 41%
18 | O=C1CCCC/C(=C/c2ccccc2)N1 | 4.45% | -7.2% | -6.7% | 12.8% | -21.8% | 7.85%
19 | Cc1c2cc3c(c1O)C(=O)CC(O3)c1ccc(O)c(c1)-c1cccc(c1O)C(=O)OCC1OC(O2)C(O)C(O)C1O (stereo unspecified) | 51.2% | 54.4% | 32% | 34.5% | 39.6% | 30.1%
20 | CCO/C(O)=c1/s/c(=C(\C#N)c2nc3ccccc3[nH]2)n(-c2ccccc2)c1=N | 11.6% | 3.4% | 2.3% | -37.9% | -20.4% | -26.8%
21 | CC1C=CC(C(N)C(=O)O)O1 (stereo unspecified) | -9.9% | -17.6% | -13.1% | -0.7% | -5.35% | -9.85%

Row | Compound | growth inhibition [1] | growth inhibition [2] | growth inhibition [3] | growth inhibition [4] | growth inhibition [5] | growth inhibition [6]
22 | CCOC(=O)C1(Br)C(c2ccccc2)NC(=O)N(C2OC(COC(=O)c3ccccc3)C(OC(=O)c3ccccc3)C2OC(=O)c2ccccc2)C1(C)Br (stereo unspecified) | -25.4% | -28.4% | -27.9% | 6.4% | 7% | -22.8%
23 | COc1cc2c(cc1OC)C(c1ccc(N=Cc3ccc(N(C)C)cc3)cc1)N(C(=S)Nc1cc(Cl)ccc1Cl)CC2 (stereo unspecified) | 35.5% | 5.15% | 40.7% | 21.7% | 24.1% | 26.9%
24 | N#CCCN(CCC#N)C(Cc1cn(CCC#N)cn1)C(=O)O (stereo unspecified) | -8.5% | 6.35% | 4.95% | -13.2% | 5.35% | 10.8%
25 | CCc1cccc(CC)c1Nc1nc(-c2ccccc2-c2ccccc2)cs1 | -29.1% | -4.4% | -7.05% | -99.2% | -20.9% | -39.9%
26 | Nc1ccc(S(=O)(=O)N/N=C/c2ccc(O)cc2)cc1 | 4.35% | -21.4% | 4.7% | -22.1% | 5.1% | -11.3%
27 | COc1ccccc1NC(=O)C(Cc1ccccc1)NC(C)=O (stereo unspecified) | 25.2% | 3.7% | -1.85% | -51.5% | 8.2% | 2.65%
28 | c1ccc(COC2COC(c3ccccc3)OC2)cc1 (stereo unspecified) | 5.95% | -35% | 0.7% | 16.9% | 7.45% | 3.15%
29 | CCOC(=O)c1ccc(N)c(C(O)(C(F)(F)F)C(F)(F)F)c1 | 94.5% (active) | 90.7% (active) | 94.1% (active) | 86.3% (active) | 92% (active) | 95.6% (active)
30 | NC(=O)/C(=C\c1ccc(OCc2ccccc2)c(OCc2ccccc2)c1)NC(=O)c1ccccc1 | 41.2% | 22.4% | 44% | 32.6% | -3.65% | 17.7%
31 | C=CN1C(=O)NC(C)(CC(C)C)C1=O (stereo unspecified) | -1.15% | -10.2% | -6% | 6.75% | -7.25% | 18.4%
32 | CCCCCCCCCCCCCCCCc1c(C)ncn(C)c1=O | -13.9% | 2% | 5.4% | -8.15% | -9.2% | -49%
33 | Nc1ccc(C(=O)Nc2cccc(OCc3nc(N)nc(N)c3-c3ccc(Cl)cc3)c2)cc1 | 16.6% | -6.15% | -16.2% | 16.5% | 2.3% | 13.2%
34 | Cc1ccc(S(=O)(=O)NNC(=O)c2cc(C(=O)NNS(=O)(=O)c3ccc(C)cc3)c(C)nc2C)cc1 | -1.95% | 5.3% | 6.9% | 21.8% | 8.3% | -7.8%
35 | COC(=O)C(Cc1nc2ccccc2[nH]c1=O)C(=O)C(=O)Nc1ccc([N+](=O)[O-])cc1[N+](=O)[O-] (stereo unspecified) | 7.25% | 22.7% | 4.45% | 0.2% | 18.1% | 13.1%
36 | CC(=O)Nc1ccc(C=O)cc1[N+](=O)[O-] | 14.2% | 33.3% | 4.05% | -12.8% | -0.6% | 13.4%
37 | NNc1nc2ccc([N+](=O)[O-])cc2s1 | 13.7% | -8.55% | -1% | -22% | -9.75% | 22.2%
38 | Clc1ccc(-c2cc(-c3cc(-c4ccc(Cl)cc4Cl)n[nH]3)[nH]n2)c(Cl)c1 | 14.2% | 1.75% | -5.3% | 20.6% | 9.9% | 8.55%
39 | OCC1OC(n2cnc3c(Cl)nc(Nc4ccc(Cl)c(Cl)c4)nc32)CC1O (stereo unspecified) | 7.45% | -0.2% | -12.9% | -0.4% | -16.9% | 66%
40 | Nc1cc(Cl)c2c(c1)C(=O)c1ccccc1-2 | -2.45% | 0.7% | -3.95% | -5.3% | -5.3% | -5.4%
41 | C[N+]1(CC(O)C[N+]2(C)CCCCCC2)CCCCCC1 | 11.3% | 14.1% | -7.65% | -6.2% | -2.9% | 32.8%
